Screening results deposited in PubChem BioAssay by National Center for Advancing Translational Sciences (NCATS).
HP1b chromo inh: HP1-beta chromodomain-methylated histone interaction inhibition. P83916. AlphaScreen HP1-beta / biotin-H3K9me3 peptide binding. Potency, µM (highest dose often 114 µM), for the others: at the highest dose activity change, negative = inhibition, hits mostly inhibitors. actives 0.56% (n = 390,000). AID 540317; also: nearly all actives have a fitted effect of over 70% in size
Target sequence (P83916 whole entry, looked up): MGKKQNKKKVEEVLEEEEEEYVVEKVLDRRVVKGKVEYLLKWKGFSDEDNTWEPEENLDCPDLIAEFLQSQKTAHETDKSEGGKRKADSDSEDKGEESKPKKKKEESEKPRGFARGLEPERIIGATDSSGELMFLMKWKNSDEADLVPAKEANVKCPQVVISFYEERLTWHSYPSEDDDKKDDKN
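HP1-beta protein (50 nM final) preincubated 30 min at room temperature with biotinylated H3(1-18)K9me3 peptide (50 nM) in PBS pH 7.4, 0.01% Tween-20, then compound added for 30 min. AlphaScreen streptavidin donor/nickel chelate acceptor beads (10 ug/mL final), 30 min dark, luminescence read.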
Sfp inh: blocks B. subtilis Sfp PPTase activity | Q9F4F7 | Biochemical Sfp PPTase activity, qHTS | Potency, µM, inactives show largest response in the series, negative = inhibition, actives largely listed as inhibitors | actives 3.5% (n = 310,000) | AID 1490;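 also: the enzyme is Sfp with the accession as filed and its product quenches rhodamine fluorescence; 0% = enzyme reaction without inhibitor and -100% = no enzyme wells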
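After 15 min at room temperature with compound, 15 nM Sfp received 5 uM rhodamine-CoA plus 12.5 uM BHQ-2-ybbR (50 mM Hepes pH 7.6, 10 mM MgCl2). Rate came from the fluorescence difference over 30 min, ex 525/em 598 nm.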
BAZ2B inh: inhibitors of human BAZ2B bromodomain. Q9UIF8. AlphaScreen BAZ2B-H3K14Ac peptide displacement. Potency, µM (doses to about 114 µM), without a hit: at the highest dose activity change, negative = inhibition, usual class: inhibitors. actives 4.4% (n = 360,000). AID 504333; also: % is scaled to controls: 0 for no effect and ±100 for the full control effect; nearly all actives have a fitted effect of over 60% in size
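Inhibition is scored as reduced AlphaScreen emission. The BAZ2B/b-H3(5-23)K14Ac complex (50 nM each) in PBS pH 7.4, 0.01% Tween-20 meets compound (up to 110 uM) for 30 min at RT before bead addition.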
JMJD2A Tudor: JMJD2A Tudor domain (human) inhibition | O75164 | AlphaScreen JMJD2A-Tudor / H3K4me3 peptide binding | Potency, µM (series often up to 114 µM), inactives show top-dose activity change, negative = inhibition, usual class: inhibitors | actives 4.4% (n = 390,000) | AID 504339; also: % is scaled to controls: 0 for no effect and ±100 for the full control effect; nearly all actives have a fitted effect of over 50% in size
G9a block: inhibitors of human histone lysine methyltransferase G9a | AID 504332 | Potency, µM (titrated, usually from 102 µM), for inactives: at the highest dose activity, negative = inhibition, usual class: inhibitors | G9a H3K9 monomethylation, AlphaScreen, 2 h | actives 8.8% (n = 350,000); also: % is scaled to controls: 0 for no effect and ±100 for the full control effect; nearly all actives have a fitted effect of over 75% in size
Target sequence (Q96KQ7 913-1193 limits assumed): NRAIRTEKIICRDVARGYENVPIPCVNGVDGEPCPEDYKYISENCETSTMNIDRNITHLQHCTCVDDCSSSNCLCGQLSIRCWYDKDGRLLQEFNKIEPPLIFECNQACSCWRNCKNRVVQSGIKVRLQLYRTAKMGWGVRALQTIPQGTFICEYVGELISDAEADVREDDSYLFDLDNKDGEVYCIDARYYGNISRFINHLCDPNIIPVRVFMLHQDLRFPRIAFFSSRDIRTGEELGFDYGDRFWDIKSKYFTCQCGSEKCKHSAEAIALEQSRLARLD
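Quantitative HTS format: methyltransferase activity on a biotin-tagged H3K9 peptide is measured by AlphaScreen, using a rabbit anti-monomethyl-H3K9 antibody with streptavidin donor and anti-IgG acceptor beads. Final levels are 20 nM enzyme, 500 nM peptide, 20 uM SAM; 2 h RT.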
An asterisk follows results filed as active; u = inconclusive; x = no result given; ! = a repeat was not active; [ ] = remark or other dose. This is a sample that favours compounds with a hit; in the whole collection about 12% have one here. Calls follow the shape of the dose curve; as a rule, active = well fitted curve in the direction sought with a large enough effect; inconclusive = small, poorly fitted or top-dose-only effect, or another doubt; inactive = no such curve, though single readings can be large; an effect the other way counts as inactive or inconclusive. Potency is read from the fitted curve at half-maximal effect.

SMILES	HP1b chromo inh	Sfp inh	BAZ2B inh	JMJD2A Tudor	G9a block
COc1ccccc1N1C(=O)CC(=O)NC1=O	0.1%[57 µM]	-3.2%	50.1µM*	-13.8%	-4.5%
CCOC(=O)c1ccc(S(=O)(=O)n2c(=O)oc3ccccc32)cc1	18.6%	x	11.8%	u	20.5%[12.7 µM]
CC(C)(O)[C@H]1O[C@H]2CC[C@@]3(C)[C@@](O)(CC[C@H]4Cc5c([nH]c6ccccc56)[C@@]43C)C2=CC1=O	-13.7%	10.9%	u	u	31.6µM*
O=C(Nc1ccc2oc(-c3cccnc3)nc2c1)c1ccc(-c2cccc(Cl)c2)o1	u	x	56.2µM*	79.4µM*	u
O=c1c2ccccc2nc(/C=C/c2ccc([N+](=O)[O-])o2)n1-c1ccc(O)cc1	17.6%	-14.1%	u	-35.0%	50.1µM*
C[C@@H](Cc1ccccc1)NCCC(c1ccccc1)c1ccccc1	x	22.2%	x	x	-22.8%[5.15 µM]
Clc1ccc(C(Cn2ccnc2)OCc2csc3c(Cl)cccc23)c(Cl)c1 (centres undefined)	6.6%	x	10µM*	28.2µM*	12.6µM*
COc1ccc(CN2C(=O)NC(=O)/C(=C/c3ccoc3)C2=O)cc1	22.4µM*	u	50.1µM*	56.2µM*	17.8µM*
O=[N+]([O-])c1cc(Cl)c(O)c(-[n+]2c(-c3ccccc3)cc(-c3ccccc3)cc2-c2ccccc2)c1	4.5%	-5.4%	u	u	50.1µM*
OCCN1CCN(CCCN2c3ccccc3Sc3ccc(C(F)(F)F)cc32)CC1	10.2%	-6.1%	u	79.4µM*	11.2µM*!
CCc1ccccc1N1C(=O)CC(=O)NC1=O	21.5%	-16.6%	-13.0%	-12.0%	-18.7%[59 µM]
COc1ccc(/C=C2/C(=O)NC(=O)N(c3ccc(C)c(C)c3)C2=O)cc1CN1C(=O)c2ccccc2C1=O	-10.8%	39.8µM*	50.1µM*	50.1µM*	11.2µM*
COc1cccc(-n2c(CN3CCOCC3)nc3ccc([N+](=O)[O-])cc3c2=O)c1	12.3%	u	-6.7%	-17.4%	44.7µM*
CCN(CC)CCCN=Cc1c(O)n(CCc2ccc(F)cc2)c(=O)[nH]c1=O	10.6%	12.1%	-22.3%	-18.0%	8.3%
Oc1ccccc1/C=N/[n+]1ccccc1	-11.9%	-5.9%	-6.8%	-3.0%	56.2µM*
Cc1cc(SCC(=O)N/N=C/c2ccco2)nc2ccccc12	14.0%	4.9%	u	-26.6%	x
CCc1ccc(CNCCc2c[nH]c3ccccc23)cc1	u	-21.8%	1.8%[0.457 µM]	35.5µM*	u
Fc1cccc(CNCCc2c[nH]c3ccccc23)c1	25.6%	1.9%	u	-14.6%	x
Cc1ccccc1-n1c(C)nc2ccsc2c1=O	44.1%	x	x	-7.0%	x
Cc1cc(N(CCCl)CCCl)ccc1/C=N/N=C(\N)c1cnccn1	u	x	x	14.1µM*	x
CO[C@@H]1C=CC23c4cc5c(cc4CO[C@]2(O)CN(C)[C@H]3C1)OCO5 (some centres undefined)	42.1%	x	x	-10.9%	x
Cc1ccc(S(=O)(=O)NC(CC(=O)N2CCC3(CC2)OCCO3)c2ccco2)cc1 (centres undefined)	12.4%	10.0%	-3.6%	-2.6%	u
COc1ccc(CN2CCCC(C(=O)c3ccc(Cl)cc3)C2)c(OC)c1 (centres undefined)	-12.7%	10.3%	-5.2%	u	21.6%[0.501 µM]
COc1ccc(CN2C(=O)NC(=O)/C(=C/c3ccc(OC)c(OC)c3OC)C2=O)cc1	16.2%	39.8µM*	-16.0%	9.3%	x
CCOP(=S)(OCC)Oc1nc(Cl)c(Cl)cc1Cl	93.2%	35.5µM*	107.5%	77.2%	-3.0%[0.501 µM]
SMILES	HP1b chromo inh	Sfp inh	BAZ2B inh	JMJD2A Tudor	G9a block
COCc1cc(OC(=O)N(C)C)nc(-c2ccccc2)n1	19.9%	3.4%	-1.0%	7.9%	x
Cn1cc(C(=O)C(=O)N[C@H]2CN3CCC2CC3)c2ccccc21	x	56.2µM*!	x	x	38.1%[59 µM]
CCOc1ccc(/C=C2/C(=O)NC(=O)N(CCc3ccc(F)cc3)C2=O)cc1	20.8%	u	-26.0%	-15.5%	u
CCOC(=O)C1(CCOc2ccccc2)CCN(Cc2ccc(C)s2)CC1	37.1%	2.2%	-3.8%	-10.3%	x
COc1cc(CNCCc2c[nH]c3ccccc23)cc(OC)c1	u	1.9%	50.1µM*	3.55µM*	31.6µM*
O=C(O)CF	x	32.5%	x	x	x
O=c1[nH]c(=S)[nH]c(O)c1N=Nc1cccc(S(=O)(=O)N2CCOCC2)c1	20.5%	-9.1%	-22.5%	-13.3%	50.1µM*
N#CC(C#N)=NNc1ccc(S(=O)(=O)N2CCCC2)cc1	u	-5.2%	u	u	u
C[N+](C)(C)CC#CCN1CCCC1=O	-0.1%	6.7%	x	u	0.631µM*
Clc1ccc(N2CC3CCC(C2)N3)nn1	x	x	x	x	23.8µM*
Cn1c(N)c(Sc2ccccc2[N+](=O)[O-])c(=O)n(C)c1=O	4.9%	-12.7%	-1.6%	-4.9%	44.7µM*
NC(N)=NN=Cc1c(Cl)cccc1Cl	x	0.8%	x	x	10.3%[21.5 µM]
CC(C)c1ccc(N2C(=O)NC(=O)/C(=C/C=C/c3ccco3)C2=O)cc1	-5.9%	-11.9%	u	u	50.1µM*
O=C(O)CCn1cc(C=C2C(=O)NC(=S)NC2=O)c(-c2cccc(Cl)c2)n1	2.7%	22.4µM*	u	50.1µM*	2.51µM*
CCc1ccc(N2C(=O)CC(=O)NC2=O)cc1	25.6%	13.1%	-23.1%	-10.2%	u
CCCCOP(=O)(OCCCC)C(O)c1ccc(Br)cc1 (centres undefined)	45.3%	0.3%	0.8%	0.0%	12.1%[59 µM]
CCC(C)n1c(O)c(C=NCCN2CCOCC2)c(=O)[nH]c1=S (centres undefined)	42.4%	-8.9%	-1.9%	-6.2%	-8.8%
O=C1NC(c2cccnc2)Nc2sc3c(c21)CCCC3 (centres undefined)	49.3%	-22.8%	9.0%	-25.7%	u
CC(=O)Nc1ccc(CC(=O)N2CCN(Cc3ccccc3)CC2)cc1	4.6%	2.1%	-6.4%	-9.1%	-1.7%
CC12CN3CC(C)(CN(C1)P3(=O)Oc1ccccc1)C2=O (centres undefined)	2.2%	-0.7%	-5.6%	-33.1%	39.8µM*
CC1(C)C2CC=C(CN3CCOCC3)C1C2 (centres undefined)	22.1%	6.2%	1.2%	-23.4%	17.2%[59 µM]
CCOC(=O)C1CCN(/C=C2/C(=O)NC(=S)N(c3cccc(OC)c3)C2=O)CC1	35.5%	0.5%	-3.4%	-9.0%	22.4µM*
CCOC(=O)CNC(=O)CSP(=S)(OCC)OCC	20.0%	79.4µM*	2.4%	12.6%	u
COC(=O)c1ccc(N2C(=O)CC(N3CCC(O)(c4ccc(Br)cc4)CC3)C2=O)cc1 (centres undefined)	49.4%	7.0%	4.3%	-8.6%	11.2µM*
CCCCC/C=C\C/C=C\C/C=C\C/C=C\CCCC(=O)OC(CO)CO	x	24.9%	x	x	36.7%[59 µM]
O=c1[nH]c(=O)n(CC2CCCO2)c(O)c1/C=C1\C=Nc2ccccc21 (centres undefined)	30.9%	-20.2%	-28.6%	-25.5%	1.26µM*
